The structures appear in SMILES notation. Calls of active or inactive are those of the source.

Experiment [1] deals with Plasmodium falciparum Sir2 (PF13_0152, Sir2A). Nature of the experiment: Plasmodium falciparum Sir2A binding compounds – biochemical, small-molecule microarray, 635 nm fluorescence, primary screen (AID 1098).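 Also: score merges spot fluorescence intensity with its signal-to-noise ratio.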 The conditions noted are these: fluorescence 635 nm, higher = more signal.
Experiment [2] in a line: probe aDKK1 binding to arrayed compounds – biochemical, biotinylated probe, 635/667 nm fluorescence, primary screen (AID 1099).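 Also: score merges 667nm spot fluorescence with signal to noise across triplicate slides; reference of the scale not given here.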 The conditions noted are these: small-molecule microarray, higher = more signal.
Experiment [3] is described as follows: probe aCHRDL2 binding to arrayed compounds – biochemical, biotinylated probe, 635/667 nm fluorescence, primary screen (AID 1100). As to conditions: small-molecule microarray, higher = more signal.
Experiment [4] is described as follows: change in splice reporter luminescence, either direction, cell-based, HEK293, spliceosome inhibition project, primary screen (AID 1101).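 Also: HEK293 cells carrying a splicing-competent luciferase reporter gene; test concentration not given here.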 The conditions noted are these: HEK293 splicing luciferase reporter, 24 h, higher = more signal, called active from +8 up or from −8 down.
For experiment [5], the target named is Fibroblast growth factor 10 (Homo sapiens) (UniProt O15520). The experiment is described as follows: compounds binding fibroblast growth factor 10 – biochemical, small-molecule microarray, 635 nm fluorescence, primary screen (AID 1102). The conditions noted are these: FGF10 binding, fluorescence 635 nm, higher = more signal.
Experiment [6] deals with glycogen synthase kinase-3 (GSK3A per assay name; protocol says GSK3B). Nature of the experiment: compounds binding glycogen synthase kinase-3 – biochemical, small-molecule microarray, 635 nm fluorescence, GSK3A, primary screen (AID 1103). Also: the record names both GSK3A and GSK3B. The conditions noted are these: fluorescence 635 nm, higher = more signal.
In experiment [7] the target is Epidermal growth factor receptor (Homo sapiens) (UniProt P00533). Nature of the experiment: compounds binding epidermal growth factor receptor – biochemical, small-molecule microarray, 635 nm fluorescence, primary screen (AID 1104).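 Also: score merges 667 nm emission intensity with spot signal to noise over triplicate slides.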 The conditions noted are these: EGFR binding, higher = more signal.
The target of experiment [8] is Follistatin-related protein 3 (Homo sapiens) (UniProt O95633). Nature of the experiment: compounds binding follistatin-related protein 3 – biochemical, small-molecule microarray, 635 nm fluorescence, primary screen (AID 1105).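 Also: score merges emission near 667 nm and signal to noise per printed spot across three slides.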 The conditions noted are these: FSTL3 binding, higher = more signal.
For experiment [9], the target named is Dickkopf-related protein 1 (Homo sapiens) (UniProt O94907). The experiment is described as follows: small molecules binding DKK1 protein – biochemical, small-molecule microarray, 635 nm fluorescence scan, primary screen (AID 1106).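 Also: score merges emission near 667 nm with signal to noise over three replicate slides.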 As to conditions: higher = more signal.
Experiment [10] has as its system Inhibin beta A chain (activin A). Nature of the experiment: small molecules binding activin A – biochemical, small-molecule microarray, 635 nm fluorescence scan, primary screen (AID 1107).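 Also: mouse activin A protein probed at 4.33 µg/mL on printed slides; score merges bound-protein fluorescence near 667 nm with spot signal-to-noise.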 The conditions noted are these: INHBA, higher = more signal.

Sequence of Epidermal growth factor receptor (Homo sapiens) (P00533 whole entry, looked up): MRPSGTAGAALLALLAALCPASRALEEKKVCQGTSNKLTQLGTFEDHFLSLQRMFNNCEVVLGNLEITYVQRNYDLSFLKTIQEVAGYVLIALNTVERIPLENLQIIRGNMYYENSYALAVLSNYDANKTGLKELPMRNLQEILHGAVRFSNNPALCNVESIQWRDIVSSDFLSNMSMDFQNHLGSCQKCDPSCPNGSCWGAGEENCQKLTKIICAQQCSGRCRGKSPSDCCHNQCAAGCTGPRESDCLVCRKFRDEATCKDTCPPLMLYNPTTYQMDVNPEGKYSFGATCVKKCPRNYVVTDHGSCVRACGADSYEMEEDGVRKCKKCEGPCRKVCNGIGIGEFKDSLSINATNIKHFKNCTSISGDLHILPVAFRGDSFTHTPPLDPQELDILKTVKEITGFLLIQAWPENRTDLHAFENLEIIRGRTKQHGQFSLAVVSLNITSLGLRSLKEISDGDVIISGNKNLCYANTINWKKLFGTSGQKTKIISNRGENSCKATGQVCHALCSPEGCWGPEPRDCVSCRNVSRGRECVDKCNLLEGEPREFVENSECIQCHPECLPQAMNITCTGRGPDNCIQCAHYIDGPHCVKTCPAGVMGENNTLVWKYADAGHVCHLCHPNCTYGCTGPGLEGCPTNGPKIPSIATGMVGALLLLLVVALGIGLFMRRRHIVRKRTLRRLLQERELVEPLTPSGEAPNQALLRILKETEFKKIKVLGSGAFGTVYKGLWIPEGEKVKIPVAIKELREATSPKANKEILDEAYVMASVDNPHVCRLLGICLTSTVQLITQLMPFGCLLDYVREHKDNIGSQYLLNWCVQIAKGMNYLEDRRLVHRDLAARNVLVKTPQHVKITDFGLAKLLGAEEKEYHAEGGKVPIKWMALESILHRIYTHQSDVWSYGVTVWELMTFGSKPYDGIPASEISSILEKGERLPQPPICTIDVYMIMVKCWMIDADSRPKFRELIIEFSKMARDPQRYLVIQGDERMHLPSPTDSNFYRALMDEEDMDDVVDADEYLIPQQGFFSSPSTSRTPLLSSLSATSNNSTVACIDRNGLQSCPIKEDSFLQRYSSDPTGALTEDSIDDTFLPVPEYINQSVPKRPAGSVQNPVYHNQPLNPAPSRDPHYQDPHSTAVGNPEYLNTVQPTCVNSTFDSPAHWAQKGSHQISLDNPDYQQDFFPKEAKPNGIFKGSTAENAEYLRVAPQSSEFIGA
Sequence of Dickkopf-related protein 1 (Homo sapiens) (O94907 whole entry, looked up): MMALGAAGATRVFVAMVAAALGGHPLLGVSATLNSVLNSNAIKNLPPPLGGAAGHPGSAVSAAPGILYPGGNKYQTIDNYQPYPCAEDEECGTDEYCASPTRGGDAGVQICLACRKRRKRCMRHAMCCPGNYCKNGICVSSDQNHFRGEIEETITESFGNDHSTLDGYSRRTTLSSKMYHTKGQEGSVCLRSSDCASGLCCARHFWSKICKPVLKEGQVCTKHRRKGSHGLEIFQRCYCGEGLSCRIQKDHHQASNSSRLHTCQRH
Sequence of Follistatin-related protein 3 (Homo sapiens) (O95633 whole entry, looked up): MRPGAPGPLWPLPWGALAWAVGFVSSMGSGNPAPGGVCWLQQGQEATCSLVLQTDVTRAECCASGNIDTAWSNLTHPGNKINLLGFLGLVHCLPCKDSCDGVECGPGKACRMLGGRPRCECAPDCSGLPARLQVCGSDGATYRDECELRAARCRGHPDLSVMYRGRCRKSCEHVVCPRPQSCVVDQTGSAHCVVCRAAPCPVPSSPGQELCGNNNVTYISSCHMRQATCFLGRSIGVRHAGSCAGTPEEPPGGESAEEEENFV
Sequence of Fibroblast growth factor 10 (Homo sapiens) (O15520 whole entry, looked up): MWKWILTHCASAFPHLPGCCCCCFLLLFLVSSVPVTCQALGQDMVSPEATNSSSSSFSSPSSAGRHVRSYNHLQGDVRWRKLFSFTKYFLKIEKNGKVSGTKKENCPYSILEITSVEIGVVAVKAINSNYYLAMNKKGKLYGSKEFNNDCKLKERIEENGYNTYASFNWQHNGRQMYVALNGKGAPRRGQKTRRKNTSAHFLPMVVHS

`CC[C@@H]1C=C(C(=O)O)[C@H](c2ccc(Br)cc2)N1S(=O)(=O)c1ccc(C)cc1`: the composite z-score worked out at 0.118 in [1]; 0.495 in [2]; 0.882 in [3]; 0.102 in [5]; 0.268 in experiment [6]; 0.444 in experiment [7]. The composite z-score in experiment [8] was 0.563; in experiment [9], -0.235; in experiment [10] it was 1.11. The z-score in [4] is 1.28 (inactive).

With `CN(C)CCCC[C@@H]1NC(=O)[C@H]2C[C@@H](C(=O)NCCCCCCN)[C@@H](c3ccc(O)cc3)N2C1=O`, the composite z-score in [1] is 0.436; in experiment [2], 1.6; in [3], 1.07; in [5] it was 1.52; in experiment [6], 1.29; in experiment [7], 0.247. The composite z-score came to 1.41 in experiment [8], 0.644 in experiment [9] and 1.17 in [10]. Moreover, in [4], the z-score was -0.193 (inactive).

Regarding `Oc1ccc2cc[n+](Cc3sc4ccccc4c3Cl)cc2c1`, the composite z-score in experiment [1] was 0.23; in experiment [2], 0.0518; in experiment [3], 0.799; in experiment [5], 0.469; in [6], -0.402; in experiment [7], -0.0568. Besides, the composite z-score in [8] was found to be 0.618; in [9], 0.481; in [10], 1.28. In addition, the z-score in [4] was -1.74 (inactive).

For the compound `CC1CC/C=C\[C@H]2OC34C=CCN(C(C)(C)C)C(=O)[C@H]3N(CCO)C(=O)[C@@H]4C2C(=O)O1` (stereo not given in full), the composite z-score in experiment [1] is -0.103; in experiment [2], -0.404; in [3], 0.51; in experiment [5], -0.98; in experiment [6], -0.496; in [7] it was -1.33. In addition, the composite z-score was -0.755 in experiment [8], -0.739 in [9] and -0.0663 in [10]. In addition, the z-score in experiment [4] was 0.851 (inactive).

Take `COc1ccc([Si](C)(C)[C@H]2[C@H](CCO)O[C@@]3(C(=O)N(Cc4ccc(N(C=O)c5ccccc5)cc4)c4ccccc43)[C@@H]2C)cc1`: the composite z-score in experiment [1] is -0.0179; in experiment [2], -0.214; in experiment [3], 0.479; in experiment [5], -0.697; in [6], -1.09; in experiment [7] it was -0.969. Moreover, the composite z-score was -0.251 in experiment [8], -0.36 in experiment [9] and 0.213 in experiment [10]. Also, the z-score in [4] is -1.07 (inactive).

In the case of `NC(=O)N1C(=O)C2C(C1=O)C1C=C(c3ccc(CO)cc3)C2C(c2cccs2)N1Cc1cccc(OC(F)(F)F)c1` (stereo not given), the composite z-score in experiment [1] was -0.148; in [2] it was 0.799; in [3] it was 1.02; in experiment [5], 0.302; in experiment [6] it was -0.343; in experiment [7], -0.813. Moreover, the composite z-score in [8] stood at 0.122; in experiment [9], 0.245; in experiment [10], 1.49. Besides, the z-score in [4] is -1.99 (inactive).

On to `COCCOC(=O)N1C(=O)[C@@]2(c3ccccc31)[C@H](c1ccc(O)cc1)N1[C@H](c3ccccc3)[C@H](c3ccccc3)OC(=O)[C@H]1[C@@H]2C(=O)Nc1nc2ccccc2s1`, for which the composite z-score is 1.39 in experiment [1]; -0.0358 in experiment [2]; -0.167 in experiment [3]; 0.724 in experiment [5]; 1.05 in experiment [6]; 0.252 in experiment [7]. The results for the composite z-score in experiment [8], in experiment [9] and in experiment [10] were 0.542, 0.39 and 0.0446, respectively. Further, the z-score in experiment [4] is -1.3 (inactive).

Consider `COC(=O)[C@@]1(Cc2ccc(OC)cc2)[C@H]2c3cc(C(=O)N(C)C)n(Cc4ccccn4)c3C[C@H]2CN1C(=O)c1ccccc1`, for which the composite z-score in [1] was 1.04; in experiment [2], 1.2; in [3], 1.36; in experiment [5], -0.024; in experiment [6] it was -0.305; in experiment [7], -0.627. Also, the composite z-score in [8] was -0.317; in experiment [9], -0.659; in experiment [10] it was -1.71. Further, the z-score in experiment [4] is -1.71 (inactive).

Consider `CC(C)=CCCC(C)=CC(O)C1C=CC2C(=O)N(C)C(=O)C2N1Nc1ccccc1` (stereo not given), for which the composite z-score in experiment [1] came out at 0.854; in experiment [2], 0.473; in [3] it was 0.55; in experiment [5], 0.914; in experiment [6] it was 1.31; in experiment [7], 1.52. The composite z-score was found to be 1.47 in experiment [8], 0.893 in [9] and 1.07 in experiment [10]. In experiment [4], the z-score is 3.04 (inactive).

With `O=C1N[C@@H](Cc2ccccc2)C(=O)N2[C@@H]1C[C@@H](C(=O)O)[C@H]2c1cccc(OCCO)c1`, the composite z-score in experiment [1] was found to be 1.56; in experiment [2], 0.0092; in experiment [3], 0.18; in experiment [5], 1.45; in experiment [6], 1.29; in experiment [7] it was 0.334. The figures for the composite z-score in experiment [8], in experiment [9] and in experiment [10] were 0.798, 1.18 and 0.806, respectively. In addition, in experiment [4], the z-score is 0.152 (inactive).

Regarding `CO[C@H]1O[C@H](CO)[C@@H](OC(=O)Nc2ccc(C(F)(F)F)cc2)[C@H](OC(=O)Nc2ccc3c(c2)OCO3)[C@@H]1OC(=O)Nc1ccc2c(c1)OCO2`, the composite z-score in experiment [1] was 1.06; in experiment [2], 0.346; in experiment [3] it was 0.284; in [5], 1.41; in experiment [6], 1.2; in experiment [7], 0.587. Further, the composite z-score is 0.527 in experiment [8], 0.711 in experiment [9] and 0.543 in experiment [10]. Moreover, the z-score in experiment [4] was -1.29 (inactive).

On to `CC(C)c1ccc(NN2C(C(O)c3ccc(B(O)O)cc3)C=CC3C(=O)N(c4ccccc4)C(=O)C32)cc1` (stereo not given), for which the composite z-score in [1] is 1.24; in [2] it was 0.942; in experiment [3], 1.05; in [5], 1.11; in experiment [6] it was 1.25; in [7] it was -0.109. Also, the results for the composite z-score in experiment [8], in [9] and in [10] were 1.38, -0.381 and 0.849, respectively. In addition, the z-score in experiment [4] is 0.844 (inactive).

`CC(=O)NCCCC[C@@H]1NC(=O)[C@@H]2C[C@H](C(=O)NCCCCCNC(=O)CS)[C@H](c3cccc(OCCO)c3)N2C1=O`: the composite z-score in [1] was 1.16; in experiment [2], -0.394; in experiment [3], -0.155; in [5], 0.0349; in experiment [6], -0.0868; in [7], 0.724. Besides, the composite z-score in experiment [8] amounted to 1.07; in [9] it was 1.11; in experiment [10], 0.337. Further, the z-score in [4] was -2.01 (inactive).

With `COCCCNC(=O)[C@@]1(C)c2ccccc2C(=O)N(C(C)C)[C@H]1c1ccc(CO)cc1`, the composite z-score was found to be 0.572 in [1]; 0.174 in experiment [2]; 0.343 in experiment [3]; 0.555 in [5]; 0.497 in [6]; 0.517 in experiment [7]. For the same compound, the composite z-score amounted to 0.861 in experiment [8], 0.888 in experiment [9] and 0.531 in experiment [10]. The z-score in experiment [4] is -0.373 (inactive).

`C=C(CCCC)/C(=C/C[C@@H](OC(C)=O)c1ccc(OCCO)cc1)c1cnc2ccccc2c1`: the composite z-score in experiment [1] was 0.619; in experiment [2], -0.12; in experiment [3], 0.149; in experiment [5], 0.628; in experiment [6] it was -0.174; in [7] it was 0.401. Also, the composite z-score in [8] came to 1.12; in experiment [9] it was 0.698; in [10], 1.53. For the same compound, the z-score in [4] was -0.27 (inactive).

`CCCCCCc1nc(-c2cc(C)c(OC)c(C)c2)cc2c1[Si](C(C)C)(C(C)C)OC2`: the composite z-score is -0.218 in experiment [1]; -0.12 in [2]; -0.0937 in [3]; -0.0932 in experiment [5]; 0.194 in [6]; -0.314 in experiment [7]. The values for the composite z-score in experiment [8], in experiment [9] and in experiment [10] were -0.105, -0.0304 and 0.641, respectively. Further, the z-score in [4] was -2.3 (inactive).

(Values after PubChem BioAssay.)
